Measurements reported in PubChem BioAssay (NCATS).
Inconclusive results are not listed. Active and inactive are the calls of the source. The call rests on the fitted dose curve; in most records, active means well fitted curve in the direction sought with a large enough effect; inconclusive means small, poorly fitted or top-dose-only effect, or another doubt; inactive means no such curve, though single readings can be large; an effect the other way counts as inactive or inconclusive.

Columns and labels:
[1] = HPAF-II Cancer Cell Toxicity qHTS against the NCATS CANVASS Library (AID 1347346); conditions: HPAF-II viability, CellTiter-Glo ATP luminescence, 72 h; further: potency means the concentration at half of the fitted maximal effect; nearly all actives have a fitted effect of over 55% in size
Excerpt: (§1) Natural products and their derivatives continue to be wellsprings of nascent therapeutic potential. However, many laboratories have limited resources for biological evaluation, leaving their previously isolated or synthesized compounds largely or completely untested. To address this issue, the Canvass library of natural products was assembled (https://tripod.nih.gov/canvass), in collaboration with academic and industry researchers, for quantitative high-throughput screening (qHTS) across a diverse set of cell-based and biochemical assays. The pure (>85% purity by liquid chromatography/mass spectrometry [LC/MS]) Canvass library of 346 natural products were submitted by 45 academic laboratories and companies around the world. […] The library was formatted into 1536-well plates and evaluated in 50 qHTS (in an 11-pnt concentration series) bioassays with broad scope of disease-relevant mechanisms. The resulting data set from 50 different assays was then systematically analyzed to identify overall trends and specific natural products with interesting biological activities. […]
Cancer Cell Toxicity protocol for cell lines COV-362, OV-KATE, OV-SAHO, UWB1.289, UWB1.289-WTBRCA1, HEK-293, HPAF-II, Panc-1005, SW1088, or U-118MG. […] 7.#Luminescence signal was acquired via the ViewLux plate reader (PerkinElmer) using a clear filter, 2 second exposure and 2x binning settings.

[2] = UWB1.289 Cancer Cell Toxicity qHTS against the NCATS CANVASS Library (AID 1347347); conditions: UWB1.289 viability, CellTiter-Glo luminescence, 72 h; series mostly up to 38.3 µM; further: nearly all actives have a fitted effect of over 60% in size
How it was run: (§2)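 Viability read-out: CellTiter-Glo luminescence after 72 h compound exposure at 37 °C/5% CO2. Cells plated at 1000/well, 4 h pre-incubation; 11-point titration. Bortezomib served as control.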

[3] = OV-SAHO Cancer Cell Toxicity qHTS against the NCATS CANVASS Library (AID 1347348); conditions: OV-SAHO viability, CellTiter-Glo luminescence, 72 h; series mostly up to 38.3 µM; further: nearly all actives have a fitted effect of over 55% in size
How it was run: as §2

[4] = SW1088 Cancer Cell Toxicity qHTS against the NCATS CANVASS Library (AID 1347350); conditions: SW1088 viability, CellTiter-Glo luminescence, 72 h; at 38.3 µM (top of the series); further: nearly all actives have a fitted effect of over 75% in size
How it was run: as §2

[5] = U-118MG Cancer Cell Toxicity qHTS against the NCATS CANVASS Library (AID 1347351); conditions: U-118MG viability, CellTiter-Glo luminescence, 72 h; series mostly up to 38.3 µM
How it was run: as §2

[6] = COV-362 Cancer Cell Toxicity qHTS against the NCATS CANVASS Library (AID 1347352); conditions: COV-362 viability, CellTiter-Glo luminescence, 72 h; series mostly up to 38.3 µM
How it was run: (§3)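 qHTS cytotoxicity: compounds tested in 11 concentrations on 1000 seeded cells per well over 72 h; bortezomib served as control; signal from CellTiter-Glo luminescence.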

[7] = A2780 Cisplatin Sensitive Ovarian Cancer Cell Toxicity qHTS against the NCATS CANVASS Library (AID 1347353); conditions: A2780 ovarian cancer viability, ATPLite luminescence, 72 h; at 46.1 µM (top of the series); further: nearly all actives have a fitted effect of over 60% in size
How it was run: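 Seventy-two-hour exposure of cisplatin-sensitive A2780 ovarian cells to an 11-concentration qHTS series; cytotoxicity is inferred from loss of ATPLite luminescence. Bortezomib titration served as positive control.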

[8] = UWB1.289-WTBRCA1 Cancer Cell Toxicity qHTS against the NCATS CANVASS Library (AID 1347354); conditions: UWB1.289-WTBRCA1 viability, CellTiter-Glo luminescence, 72 h; series mostly up to 38.3 µM
How it was run: as §3

[9] = HEK-293 Cancer Cell Toxicity qHTS against the NCATS CANVASS Library (AID 1347355); conditions: HEK-293 viability, CellTiter-Glo luminescence, 72 h; at 46.1 µM (top of the series); further: nearly all actives have a fitted effect of over 65% in size
Excerpt: as §1
Cancer Cell Toxicity COV-362, OV-KATE, OV-SAHO, UWB1.289, UWB1.289-WTBRCA1, HEK-293, HPAF-II, Panc-1005, SW1088, and U-118MG-screen protocol. […] Luminescence signal was acquired via the ViewLux plate reader (PerkinElmer) using a clear filter, 2 second exposure and 2x binning settings.

[10] = HPAF-II 24hr Apoptosis Induction qHTS against the NCATS CANVASS Library (AID 1347356); conditions: HPAF-II caspase-3/7 Caspase-Glo luminescence; series mostly up to 46.1 µM
How it was run: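 Apoptosis induction in HPAF-II pancreatic cancer cells is measured as caspase-3/7 luminescence after a 24-hour exposure to compounds.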

Measured: Potency

COc1ccc2[nH]cc(CCNC(C)=O)c2c1
active: [1] 5.95 µM
inactive: all other assays above
